PubChem BioAssay
Active and inactive are the calls of the source.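 The calls were made as follows: active = compound raises GLP1 secretion from the human gut endocrine cells, with no numeric limit stated; inactive = the rest.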 Non-standard residues stand in square brackets, D forms with d. Residues, ends and D or L forms follow the SMILES beside them. pGlu = O=C1CC[C@@H](C(=O)O)N1

Experiment: glucagon-like peptide 1 release enhancers, primary assay, NCI-H716 cell line, NPC library (AID 1117341); also: reference of the scale not given here
Conditions: NCI-H716 cells, at 10 µM, hits give high values

| SMILES | GLP1 secretion stimulation |
| --- | --- |
| Cc1cccc(C)c1NC(=O)CN(CC(=O)O)CC(=O)O | 1.6% (inactive) |
| CCCCCCCCCCOCC(O)CN (centres undefined) | -3.3% (inactive) |
| Nc1ccc([N+](=O)[O-])c(C(F)(F)F)c1 | -0.8% (inactive) |
| CC1(C)OC[C@@H]2O[C@@]3(C(=O)O)OC(C)(C)O[C@H]3[C@@H]2O1 | -3.6% (inactive) |
| CC(O)CCCCn1c(=O)c2c(ncn2C)n(C)c1=O (centres undefined) | -3.4% (inactive) |
| CC(=O)OC[C@H]1O[C@@](COC(C)=O)(O[C@H]2O[C@H](COC(C)=O)[C@@H](OC(C)=O)[C@H](OC(C)=O)[C@H]2OC(C)=O)[C@@H](OC(C)=O)[C@@H]1OC(C)=O | -0.5% (inactive) |
| CCc1oc2ccccc2c1C(=O)c1cc(I)c(O)c(I)c1 | -3.6% (inactive) |
| CCCCC(C)(O)CC=C[C@H]1[C@H](O)CC(=O)[C@H]1CCCCCCC(=O)OC (some centres undefined) | -1.9% (inactive) |
| O=C1c2ccccc2CCc2ccccc21 | -1.2% (inactive) |
| Nc1c(NC/C=C\COc2cc(CN3CCCCC3)ccn2)c(=O)c1=O | 4% (inactive) |
| Oc1ccccc1-c1nnco1 | -0.1% (inactive) |
| C=CCNc1nc(NCC=C)nc(N2CCN(C(c3ccc(F)cc3)c3ccc(F)cc3)CC2)n1 | -3.9% (inactive) |
| O=Cc1ccccc1C=O | 2.6% (inactive) |
| CC(=O)OC[C@H]1O[C@@H](n2ncc(=O)[nH]c2=O)[C@H](OC(C)=O)[C@@H]1OC(C)=O | -0.6% (inactive) |
| Oc1cccc(O)c1O | -1% (inactive) |
| CCCC(=O)O[C@]1(C(=O)CC)CC[C@H]2[C@@H]3CCC4=CC(=O)CC[C@]4(C)[C@H]3[C@@H](O)C[C@@]21C | 5.3% (inactive) |
| OCCCc1ccccc1 | 4.3% (inactive) |
| CC(C)C(=O)Nc1cccc(C2CN3CCSC3=N2)c1 (centres undefined) | 5% (inactive) |
| CCNC(=O)[C@@H]1CCCN1C(=O)[C@H](CCCN=C(N)N)NC(=O)[C@H](CC(C)C)NC(=O)CNC(=O)[C@H](Cc1ccc(O)cc1)NC(=O)[C@H](CO)NC(=O)[C@H](Cc1c[nH]c2ccccc12)NC(=O)[C@H](Cc1cnc[nH]1)NC(=O)[C@@H]1CCC(=O)N1 ([pGlu]HWSYGLRP-NHEt) | -2.8% (inactive) |
| CN1CC(O)c2cc(N=NC(N)=O)c(O)cc21 (centres undefined) | 2.9% (inactive) |

| SMILES | GLP1 secretion stimulation |
| --- | --- |
| C[C@@H]1C[C@H]2[C@@H]3CCC4=CC(=O)C=C[C@]4(C)[C@@]3(F)[C@@H](O)C[C@]2(C)[C@@]1(O)C(=O)COC(=O)c1ccncc1 | -1.9% (inactive) |
| c1ccc2[nH]ccc2c1 | 1.9% (inactive) |
| O=C(O)COc1nn(Cc2ccccc2)c2ccccc12 | 1.7% (inactive) |
| C[C@]12C=CC(=O)C=C1[C@@H](F)C[C@@H]1[C@@H]2[C@@H](O)C[C@@]2(C)[C@H]1CC[C@]2(O)C(=O)CO | -2.3% (inactive) |
| O=S(=O)(O)CC(S)CS (centres undefined) | -7% (inactive) |
| CCOC(=O)c1ccc(NC(=O)CN2CCCCC2)cc1 | 0.9% (inactive) |
| CN1[C@@H]2CC[C@H]1CC(NC(=O)n1c(=O)[nH]c3ccccc31)C2 (some centres undefined) | 2.8% (inactive) |
| Cc1cn([C@@H]2O[C@H](CO)[C@@H](O)[C@H]2F)c(=O)[nH]c1=O | -3% (inactive) |
| Cc1ccc(O)c2ncccc12 | 2.8% (inactive) |
| OCc1ccc(Cl)cc1Cl | -5% (inactive) |
| CN(C)[C@@H]1C(=O)C(C(N)=O)=C(O)[C@@]2(O)C(=O)C3=C(O)c4c(O)cccc4C[C@H]3C[C@@H]12 | 18.7% (inactive) |
| CCS(=O)(=O)c1ccc(OC)c(C(=O)OC)c1 | 1% (inactive) |
| OC[C@H]1O[C@@H](n2cnc3c(=S)nc[nH]c32)[C@H](O)[C@@H]1O | -1.6% (inactive) |
| NS(=O)(=O)c1cc(-c2nn[nH]n2)c(NCc2cccs2)cc1Cl | -0.2% (inactive) |
| Cc1cc(CCCOc2c(C)cc(-c3noc(C(F)(F)F)n3)cc2C)on1 | -4.1% (inactive) |
| Cc1c(C)n(Cc2ccccc2)c2ccc(C(=O)OCCN(C)C)cc12 | 10.7% (inactive) |
| O=C1NC(c2ccccc2)(c2ccccc2)C(=O)N1COP(=O)(O)O | 5.2% (inactive) |
| CC(C)=CCC/C(C)=C/CC/C(C)=C/C(=O)OCC(=O)[C@@]1(O)CC[C@H]2[C@@H]3CCC4=CC(=O)C=C[C@]4(C)[C@H]3[C@@H](O)C[C@@]21C | -0.8% (inactive) |
| O=C1CC[C@H](C(=O)N2CCCCC2)N1 | 0.9% (inactive) |
